Compounds with a hit are over-represented: about 9.9% of the library has one in this group of screens.
MCF10A rerep: A quantitative high throughput screen for small molecules that induce DNA re-replication in MCF 10a normal breast cells. MCF 10A DNA re-replication, Hoechst nuclear intensity, 48 h. Potency, µM (highest dose often 46.1 µM), most hits filed as activators. 350,000 compounds, 2.9% hits; also: nearly all actives have a fitted effect of over 50% in size
KB-3-1 tox: qHTS assay for MDR1-selective chemotherapeutics: Primary screen using the parental adenocarcinoma cell KB-3-1. KB-3-1 viability, CellTiter-Glo ATP luminescence, 72 h. 400,000 compounds, 1.4% hits. Potency, µM (highest dose often 46.1 µM), actives largely listed as cytotoxic; also: nearly all actives have a fitted effect of over 60% in size
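Here the drug-naive KB-3-1 line serves as comparator for MDR sub-line selectivity; cells received compound titrations, 72 h at 37 °C, then CellTiter-Glo readout.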
IL1B secr inh: qHTS for Inhibitors of Inflammasome Signaling: IL-1-beta AlphaLISA Primary Screen | THP-1 LPS/ATP IL-1B secretion, AlphaLISA, 16 h; active compounds read low | activity change, % at 57.5 µM | 360,000 compounds, 4.7% hits | AID 743279, 2014; in the data active = activity change below about -50%; inconclusive = mostly about -30% to -49%
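Secreted IL-1B measured by AlphaLISA bead assay after 16 h compound exposure of THP-1 cells; compounds (final up to 57.5 uM) added 1 h before LPS (250 ng/mL) and ATP (1.25 mM) stimulation; lower signal means less secretion.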
KB-V1 MDR tox: qHTS assay for MDR1-selective chemotherapeutics: Primary screen using the drug-selected MDR subline cells KB-V1 | KB-V1 MDR cells viability, CellTiter-Glo, 72 h | Potency, µM (doses to about 46.1 µM), actives largely listed as cytotoxic | 400,000 compounds, 3.4% hits | AID 1347076, 2019; also: nearly all actives have a fitted effect of over 60% in size
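Drug-selected KB-V1 cells, grown in DMEM lacking phenol red with 10% FBS, receive compound titrations; after three days at 37 degrees C, surviving cell ATP is quantified by CellTiter-Glo luminescence and responses normalized and curve-fitted.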
SW480 rereplic: A quantitative high throughput screen for small molecules that induce DNA re-replication in SW480 colon adenocarcinoma cells; SW480 DNA re-replication, Hoechst DNA content imaging, 48 h; Potency, µM (series often up to 46.1 µM), most hits filed as activators; 340,000 compounds, 1.8% hits; also: nearly all actives have a fitted effect of over 55% in size
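Compounds, transferred as 23 nL by pin tool, were incubated with cells for 48 hr; DNA content per nucleus was then quantified by Hoechst staining and fluorescence plate imaging.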
Of the large screens only hits and unclear results are named; the others gave an inactive call. Unless noted, calls follow the shape of the dose curve; as a rule, active = well fitted curve in the direction sought with a large enough effect; inconclusive = small, poorly fitted or top-dose-only effect, or another doubt; inactive = no such curve, though single readings can be large; an effect the other way counts as inactive or inconclusive.

Cc1ccc(-c2n[nH]c(=S)n2/N=C/c2c(C)nn(-c3ccccc3)c2C)cc1	MCF10A rerep inconclusive, SW480 rereplic inconclusive
O=C(CN1CCN(Cc2ccccc2)CC1)Nc1cccc(C(F)(F)F)c1	KB-V1 MDR tox 16µM
Clc1cccc(-n2ncc3c(NCCCn4ccnc4)ncnc32)c1	none (no result: MCF10A rerep, IL1B secr inh, SW480 rereplic)
Cc1nc(-c2cccc(F)c2)sc1CCNC(=O)Cc1ccc(F)cc1	none (no result: MCF10A rerep, IL1B secr inh, SW480 rereplic)
COc1ccccc1C(=O)Nc1nc2nc(C)c(Cc3ccccc3)c(=O)n2[nH]1	none (no result: MCF10A rerep, IL1B secr inh, SW480 rereplic)
O=C(N/N=C/c1ccc(O)cc1)c1ccc(COc2cc(Cl)ccc2Cl)o1	MCF10A rerep 18µM
CCOC(=O)c1cc(NC(=O)N(CC)C2CCCCC2)c(C)nc1C	KB-V1 MDR tox 23.1µM
N#C/C(=C\Nc1ccc2cn[nH]c2c1)c1nc(-c2ccc(Cl)cc2)cs1	MCF10A rerep inconclusive, KB-3-1 tox inconclusive, KB-V1 MDR tox inconclusive, SW480 rereplic inconclusive
CC(C)CC(=O)NC(c1cccs1)c1ccc2cccnc2c1O (centres undefined)	MCF10A rerep inconclusive, KB-3-1 tox inconclusive, SW480 rereplic 0.82µM
CC1CC(C)CN(S(=O)(=O)c2ccc(C(=O)N3CCN(c4ccccc4)CC3)cc2)C1 (centres undefined)	IL1B secr inh -66
CCOc1ccc(S(=O)(=O)N2CCN(c3ccccc3OC)CC2)c2cccnc12	none
Cc1ccc(S(=O)(=O)N2CCC(C(=O)N3CCCCCCC3)CC2)cc1C	KB-V1 MDR tox inconclusive (no result: MCF10A rerep, SW480 rereplic)
c1ccc(C(Cc2nc(-c3ccncc3)no2)c2ccccc2)cc1	KB-3-1 tox 11.6µM
COc1cc(C2C3=C(Nc4ncnn42)c2ccccc2CC3)cc(OC)c1OC (centres undefined)	MCF10A rerep inconclusive, KB-3-1 tox 0.29µM, KB-V1 MDR tox 0.65µM, SW480 rereplic 0.82µM
Cc1cccc(-n2c(C)c(C)c3c(N)ncnc32)c1	MCF10A rerep inconclusive
Cc1ccccc1-n1c(-c2ccc(Cl)cc2)cnc1SCC(=O)NC1CCS(=O)(=O)C1 (centres undefined)	KB-V1 MDR tox 18µM
CCc1ccc(N(C(=O)c2csnn2)C(C(=O)NC(C)(C)CC)c2cccnc2)cc1 (centres undefined)	none
COC(=O)N/N=C/c1cc(C)n(-c2ccccc2)c1C	none
O=S1(=O)CCOCCCN1Cc1ccccc1Br	KB-V1 MDR tox inconclusive
CN(C)c1ccc(/C=C/c2c3c(nc4ccccc24)CCCC3)cc1	none (no result: MCF10A rerep, IL1B secr inh, SW480 rereplic)
COc1cc(CN2CCN(S(=O)(=O)c3ccc(NC(C)=O)cc3)CC2)cc(OC)c1O	none
Cc1cc(Br)ccc1NC(=O)CN(C)C(=O)CSC(=S)N1CCCC1	KB-V1 MDR tox 13µM
COc1cccc(/C=C2\SC(=S)N(CCC(=O)N3CCCCC3)C2=O)c1	MCF10A rerep 10µM, KB-3-1 tox inconclusive
CN(C)C(CNc1ncnc2sc3c(c12)CCCCC3)c1ccco1 (centres undefined)	IL1B secr inh -51, KB-V1 MDR tox inconclusive
CCc1noc(C)c1C(=O)Nc1cc(S(=O)(=O)N2CCCCC2)ccc1N(C)C	KB-V1 MDR tox inconclusive
O=C(COc1ccccc1)NCC(c1cccs1)S(=O)(=O)c1ccc(Cl)cc1 (centres undefined)	none (no result: MCF10A rerep, IL1B secr inh, SW480 rereplic)
CCOc1ccccc1-n1c(SCC(=O)Nc2ccccc2C(=O)O)nc2ccccc2c1=O	MCF10A rerep inconclusive
Cc1cccc(OCCCOc2cccc3cccnc23)c1C	MCF10A rerep 23µM, KB-3-1 tox inconclusive, SW480 rereplic inconclusive
O=S(=O)(O)c1cc(O)c2c(O)c(N=Nc3cc(Cl)ccc3O)c(S(=O)(=O)O)cc2c1	KB-3-1 tox 14.6µM, KB-V1 MDR tox inconclusive
C[C@@H]1CN([C@H](C)CO)C(=O)c2cc(Br)cnc2O[C@@H]1CN(C)C(=O)Nc1ccccc1	none (no result: MCF10A rerep, SW480 rereplic)
COC(=O)[C@@]12C[C@@H](CC(=O)N3CCN(C(=O)c4ccco4)CC3)C(=O)N(Cc3cccc4ccccc34)C1=CCC(C)(C)C2	KB-3-1 tox inconclusive, IL1B secr inh inconclusive, KB-V1 MDR tox 23µM (no result: MCF10A rerep, SW480 rereplic)
CC(=O)c1c(C)[nH]c(C(=O)COC(=O)CCCOc2ccccc2)c1C	none
C=C(C)CSc1nnc2[nH]c(=O)cc(N)n12	KB-3-1 tox 16µM, KB-V1 MDR tox 18µM
Cc1ccc(CNC(=O)CCCc2ccccc2)cc1	none
COc1ccc(S(=O)(=O)N(C)C)cc1NC(=O)COC(=O)Cn1cnc2ccccc2c1=O	SW480 rereplic inconclusive
CCOc1ccc(CCNC(=O)COC(=O)c2nc(Cl)ccc2Cl)cc1OCC	none
O=C(c1cc([N+](=O)[O-])ccc1N1CCCCC1)N1CCCCC1	KB-V1 MDR tox 16.4µM
O=C(CN1CCc2ccccc2C1)Nc1cc(S(=O)(=O)N2CCOCC2)ccc1N1CCCC1	KB-V1 MDR tox 4.1µM
N#CC1=C(SCC(=O)c2ccc(Br)cc2)NC2=C(C(=O)CCC2)C1c1ccco1 (centres undefined)	MCF10A rerep 7.9µM, KB-3-1 tox 10µM, KB-V1 MDR tox 21µM, SW480 rereplic 13µM
CCn1c(SCC(=O)NCc2ccc3c(c2)OCO3)nnc1-c1cccs1	none
N#C/C(=C\c1c(Oc2ccccc2Cl)nc2ccccn2c1=O)C(=O)NC1CCS(=O)(=O)C1 (centres undefined)	MCF10A rerep inconclusive, KB-V1 MDR tox inconclusive, SW480 rereplic inconclusive
O=C(Cn1nc(C(F)(F)F)c2c1CCC2)N1CCN(c2ccccc2)CC1	MCF10A rerep inconclusive, KB-V1 MDR tox 16.4µM
Cc1ccc2nc(CSc3nnc(-c4ccco4)n3-c3ccccc3)cc(=O)n2c1	KB-V1 MDR tox 10.3µM
CC1(C)CC(=O)C2=C(C1)NC(SCC(=O)Nc1ccccc1)=C(C#N)C21CCCCC1	KB-3-1 tox inconclusive, IL1B secr inh inconclusive, KB-V1 MDR tox 20.6µM
COc1cc(SC)ccc1C(=O)Nc1ccc2c(c1)OCO2	KB-3-1 tox inconclusive, IL1B secr inh -63.1, KB-V1 MDR tox inconclusive
NC(=O)c1nn(Cc2ccccc2)c(=O)c2ccccc12	KB-V1 MDR tox inconclusive
Nc1ccccc1-n1c(=O)n(Cc2ccccc2F)c(=O)c2[nH]cnc21	none
O=C1NC2c3c(I)sc(I)c3C(=O)C2O1 (centres undefined)	MCF10A rerep 13µM, KB-3-1 tox inconclusive, IL1B secr inh -56.0, SW480 rereplic 16.4µM
COCCCN(C(=S)Nc1cc(Cl)cc(Cl)c1)C(C)c1ccccn1 (centres undefined)	MCF10A rerep inconclusive, KB-V1 MDR tox inconclusive
Cc1cc(/C=C/c2nc3ccccc3s2)ccc1N(C)C	none (no result: MCF10A rerep, IL1B secr inh, SW480 rereplic)
CC(Sc1nc(N)c2c3c(sc2n1)CSC(C)(C)C3)C(=O)Nc1ccccc1 (centres undefined)	MCF10A rerep inconclusive, KB-3-1 tox inconclusive, IL1B secr inh inconclusive, KB-V1 MDR tox 21µM, SW480 rereplic inconclusive
CCNc1ccc(C(=O)OCC(=O)N(Cc2ccccc2)C(C)(C)C)cc1[N+](=O)[O-]	none
CC(=O)c1c(C)[nH]c(C(=O)N2CCN(c3ccccn3)CC2)c1C	none
Cc1cccc(N2CCN(C(=O)c3cc(S(=O)(=O)N4CCOCC4)cn3C)CC2C)c1 (centres undefined)	none

Assay outcomes deposited in PubChem by National Center for Advancing Translational Sciences (NCATS).
